{"source": "PubChem BioAssay (NCI)", "note": "Several values for one entry are separate records, joined by “and”; a condition that tells them apart may be missing. Equal values may be shown once. This is part of a sample that, as a whole, favours compounds with a hit. Of some 83,000 tested, about 20% had one in any assay.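 In brief: 96-well plates, 48 h treatment, single concentration, percent growth endpoint.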 Activity calls are given as the source filed them. Rule for the calls: active = growth percent below 10; inactive = the rest.", "data": [{"tested_on": "BT-549 breast", "test": "NCI-60 one-dose screen, 48 h (100 = growth as untreated, 0 = no growth, -100 = all killed)", "settings": "10 µM unless noted", "values": [{"smiles": "Nc1cc(N)c(N)cc1N", "growth": "85.4% (inactive)"}, {"smiles": "O=[N+]([O-])c1cccc(SSc2cccc([N+](=O)[O-])c2)c1", "growth": "101% (inactive)"}, {"smiles": "Oc1ccc(Cc2ccccc2Cl)c(O)c1", "growth": "99.2% (inactive)"}, {"smiles": "OCCN1CCCCCCC1", "growth": "98.2% (inactive)"}, {"smiles": "Fc1ccc([I+]c2ccc(F)cc2)cc1", "growth": "67% (inactive)"}, {"smiles": "COc1ccc2cc1Oc1ccc(cc1)C[C@H]1c3cc(c(OC)cc3CCN1C)Oc1c(OC)c(OC)cc3c1[C@H](C2)N(C)CC3", "growth": "28.5% (inactive)"}, {"smiles": "O=C1OC(c2ccccc2)=N/C1=C\\c1ccccc1", "growth": "96.3% (inactive)"}, {"smiles": "COc1ccc(Nc2ccc3ccccc3c2)cc1", "growth": "94.7% (inactive)"}]}, {"tested_on": "MDA-MB-435 melanoma", "test": "NCI-60 one-dose screen, 48 h (100 = growth as untreated, 0 = no growth, -100 = all killed)", "settings": "10 µM unless noted", "values": [{"smiles": "CCc1cc(C)cc(O)c1", "growth": "113% (inactive)"}, {"smiles": "Cc1cc(-c2ccc(N=Nc3ccc4c(S(=O)(=O)O)cc(S(=O)(=O)O)c(N)c4c3O)c(C)c2)ccc1N=Nc1ccc2c(S(=O)(=O)O)cc(S(=O)(=O)O)c(N)c2c1O", "growth": "98.5% (inactive)"}, {"smiles": "c1ccc(CNCCNCc2ccccc2)cc1", "growth": "106% (inactive)"}, {"smiles": "CCCCCCCCCCCCCCCc1ccc(N)c(OC2OC(CO)C(O)C(O)C2O)c1", "note": "(stereo unspecified)", "growth": "99.6% (inactive)"}, {"smiles": "Cc1cc(-c2cc(C)c(O)c(C)c2)cc(C)c1O", "growth": "8.38% (active)"}, {"smiles": "CC[C@H](CC[C@@H](C)[C@H]1CC[C@H]2[C@@H]3CC=C4C[C@@H](O)CC[C@]4(C)[C@H]3CC[C@]12C)C(C)C", "growth": "97.4% (inactive) and 99.4% (inactive)"}, {"smiles": "COc1cc(C(O)C2C(=O)OCC2C2(c3ccc4c(c3)OCO4)SCCCS2)cc(OC)c1OC", "note": "(stereo unspecified)", "growth": "101% (inactive)"}, {"smiles": "Cn1cnc([N+](=O)[O-])c1Sc1ncn[nH]1", "growth": "101% (inactive)"}, {"smiles": "O=C1c2c(O)ccc(O)c2C(=O)c2c(NCCNCCO)ccc(NCCNCCO)c21", "growth": "-89.9% (active) and -94.9% (active)"}, {"smiles": "Nc1cc(N)c(N)cc1N", "growth": "-73.8% (active)"}, {"smiles": "OCCN1CCCCCCC1", "growth": "98.4% (inactive)"}, {"smiles": "CC1CCC(C(C)C)C(NNC(N)=O)C1", "note": "(stereo unspecified)", "growth": "101% (inactive)"}, {"smiles": "Fc1ccc([I+]c2ccc(F)cc2)cc1", "growth": "75% (inactive)"}]}, {"tested_on": "SW-620 colon", "test": "NCI-60 one-dose screen, 48 h (100 = growth as untreated, 0 = no growth, -100 = all killed)", "settings": "10 µM unless noted", "values": [{"smiles": "CCc1cc(C)cc(O)c1", "growth": "107% (inactive)"}, {"smiles": "NN1CCOC(c2ccccc2)C1", "note": "(stereo unspecified)", "growth": "98% (inactive)"}, {"smiles": "ClCCOCCOc1ccc(C2CCCCC2)cc1", "growth": "110% (inactive)"}, {"smiles": "O=c1n(CC2CO2)c(=O)n(CC2CO2)c(=O)n1CC1CO1", "note": "(stereo unspecified)", "growth": "75.5% (inactive)"}, {"smiles": "Cc1ccc(S(=O)(=O)c2ccccc2)cc1", "growth": "11.6% (inactive)"}, {"smiles": "O=C(/C=C/c1ccccc1)c1ccccc1", "growth": "86.6% (inactive)"}, {"smiles": "Cc1cc(-c2ccc(N=Nc3ccc4c(S(=O)(=O)O)cc(S(=O)(=O)O)c(N)c4c3O)c(C)c2)ccc1N=Nc1ccc2c(S(=O)(=O)O)cc(S(=O)(=O)O)c(N)c2c1O", "growth": "110% (inactive)"}, {"smiles": "c1ccc(CNCCNCc2ccccc2)cc1", "growth": "107% (inactive)"}, {"smiles": "Cc1cc2ccccc2cn1", "growth": "104% (inactive) and 116% (inactive)"}, {"smiles": "OC1COC(OCc2ccccc2)C(O)C1O", "note": "(stereo unspecified)", "growth": "109% (inactive)"}, {"smiles": "CCCCCCCCCCCCCCCc1ccc(N)c(OC2OC(CO)C(O)C(O)C2O)c1", "note": "(stereo unspecified)", "growth": "98.2% (inactive)"}, {"smiles": "O=C(O)CCCl", "growth": "105% (inactive)"}, {"smiles": "C#CCOC(=O)Nc1ccccc1", "growth": "105% (inactive)"}, {"smiles": "CC(C)C(C)(C)c1ccc(O)cc1", "growth": "101% (inactive)"}, {"smiles": "Cc1cc(-c2cc(C)c(O)c(C)c2)cc(C)c1O", "growth": "77.4% (inactive)"}, {"smiles": "CC1(C)COC(=S)N1", "growth": "109% (inactive)"}, {"smiles": "CCOC(=O)c1c(C)cc(=O)oc1C", "growth": "110% (inactive)"}, {"smiles": "CC[C@H](CC[C@@H](C)[C@H]1CC[C@H]2[C@@H]3CC=C4C[C@@H](O)CC[C@]4(C)[C@H]3CC[C@]12C)C(C)C", "growth": "110% (inactive) and 104% (inactive)"}, {"smiles": "CN1CNC(=O)NC1", "growth": "105% (inactive) and 104% (inactive)"}, {"smiles": "CC1CCC2(OC1)OC1CC3C4CC=C5CC(O)CCC5(C)C4CCC3(C)C1C2C", "note": "(stereo unspecified)", "growth": "106% (inactive)"}, {"smiles": "COc1cc(C(O)C2C(=O)OCC2C2(c3ccc4c(c3)OCO4)SCCCS2)cc(OC)c1OC", "note": "(stereo unspecified)", "growth": "102% (inactive)"}, {"smiles": "Nc1nc(N)c2[nH]cnc2n1", "growth": "85.9% (inactive)"}, {"smiles": "Cn1cnc([N+](=O)[O-])c1Sc1ncn[nH]1", "growth": "106% (inactive)"}, {"smiles": "O=c1[nH]cnc2c1ncn2C1OC(CO)C(O)C1O", "note": "(stereo unspecified)", "growth": "107% (inactive) and 113% (inactive) and 89.7% (inactive)"}, {"smiles": "CC(=O)OCC1OC(OC(C)=O)C(OC(C)=O)C(OC(C)=O)C1OC(C)=O", "note": "(stereo unspecified)", "growth": "102% (inactive) and 105% (inactive)"}]}]}
